Reference: PubChem BioAssay (NCI)
Compounds without any hit were thinned out: in the full panel of roughly 83,000, 20% have a hit.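 Cell lines were cultured in 96-well plates, exposed to a single compound concentration, and assessed for percent growth 48 hours later.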 Active and inactive are the calls of the source. Rule for the calls: active = growth percent below 10; inactive = the rest.

Assays:
Test in all cases: NCI-60 one-dose screen, 48 h (100 = growth as untreated, 0 = no growth, -100 = all killed)
Settings in all cases: 10 µM unless noted
[1] = system: SR leukemia
[2] = system: RPMI-8226 leukemia
[3] = system: OVCAR-8 ovarian
[4] = system: OVCAR-5 ovarian
[5] = system: OVCAR-4 ovarian
[6] = system: SK-OV-3 ovarian
[7] = system: OVCAR-3 ovarian
[8] = system: HS 578T breast
[9] = system: NCI/ADR-RES ovarian
[10] = system: T-47D breast
[11] = system: BT-549 breast
[12] = system: MDA-MB-435 melanoma
[13] = system: SW-620 colon
[14] = system: MCF7 breast
[15] = system: HCT-116 colon
[16] = system: HCC-2998 colon
[17] = system: KM12 colon
[18] = system: IGROV1 ovarian

Measured: growth

COc1cc(C(=O)c2c(-c3ccccc3)oc3ccccc23)cc(OC)c1O
inactive: [1] 13.7% | [2] 24.7% | [3] 34.6% | [4] 99.8% | [5] 56.3% | [6] 51.2% | [9] 21.8% | [10] 28.7% | [11] 47.4% | [13] 14.6% | [14] 21.8% | [15] 30.7% | [16] 78.4% | [17] 27.7%
active: [7] 2.25% | [8] -3.45% | [12] -30.9%

COc1nc2ccccc2cc1/C=C1/C=C(c2ccccc2)NC1=O
inactive: [1] 20% | [2] 53.7% | [3] 44.8% | [4] 85.4% | [5] 65% | [6] 50.3% | [7] 17.2% | [8] 25.8% | [9] 32.8% | [10] 37.3% | [11] 51.4% | [13] 27.7% | [14] 24.2% | [15] 12.7% | [16] 80.6% | [17] 31.5%
active: [12] -12.5%

CN1CCN(CC(=O)N(C)c2ccc(N=C(c3ccccc3)c3c(O)[nH]c4ccc([N+](=O)[O-])cc34)cc2)CC1
inactive: [1] 19.4% | [2] 82.7% | [3] 79.6% | [4] 122% | [5] 57.7% | [6] 14.4% | [7] 73.6% | [8] 18.2% | [9] 90.8% | [10] 89.7% | [11] 64.4% | [12] 23.5% | [13] 48.4% | [14] 21.9% | [15] 24% | [16] 78.7% | [17] 13.1%

CCN1CCN(c2cc(C(=O)Nc3cccc(Nc4ccc5c(OC)cccc5n4)c3)cc(C(F)(F)F)c2)CC1
active: [1] -3.44% | [2] 7.08% | [9] 9.7% | [12] 1.29% | [13] 3.22% | [14] -45.3% | [16] -53.3% | [17] -10.3%
inactive: [3] 21.1% | [4] 54.8% | [5] 26.9% | [18] 12.8% | [7] 33% | [8] 34% | [10] 11% | [11] 69.6% | [15] 24.3%

C#C[C@]1(O)CC[C@H]2[C@@H]3CC=C4c5sc(-c6ccccc6)nc5CC[C@]4(C)[C@H]3CC[C@@]21C
active: [2] -12.6%
inactive: [1] 30.9% | [3] 101% | [4] 85.6% | [5] 106% | [18] 95.8% | [7] 106% | [8] 62% | [9] 94.4% | [10] 92.7% | [11] 86.2% | [12] 93.6% | [13] 89.9% | [14] 51.2% | [15] 78.2% | [16] 97.4% | [17] 78.9%

C=CC(=O)NCc1cccc(Nc2ncc(Br)c(NCCCNC(=O)C3CCC3)n2)c1
active: [1] 2.53% | [2] -14.7% | [3] 5.56% | [5] -2% | [18] 1.89% | [7] -33.4% | [8] -14.1% | [10] -12% | [11] -50.2% | [12] -51.4% | [13] 0.584% | [14] 1.62% | [15] 4.93% | [16] -48.6% | [17] 4.95%
inactive: [4] 10.2% | [9] 35.8%

Cc1ccc(-c2nc(C#N)c(S(=O)(=O)n3nc(C)cc3N)o2)cc1
active: [1] -25.8%
inactive: [2] 46.5% | [3] 87.2% | [4] 99.8% | [5] 111% | [6] 108% | [7] 54.3% | [8] 103% | [9] 98.5% | [10] 55.2% | [11] 80.4% | [12] 96.2% | [13] 15% | [14] 88.2% | [15] 65.5% | [16] 110% | [17] 92.8%

O=C(Nc1ccc2[nH]ncc2c1)c1csc(Nc2ccccc2)n1
inactive: [1] 22.8% | [3] 35.9% | [4] 64.5% | [5] 61.6% | [18] 54.9% | [7] 13.1% | [8] 38.3% | [9] 16.5% | [10] 37.1% | [11] 62% | [13] 21% | [14] 14.1% | [15] 35.3% | [16] 62.5% | [17] 27.7%
active: [2] 7.99% | [12] -11.9%

CCOc1ccc(-c2cc(C3(S(=O)(=O)c4ccc(C)cc4)CC=CC3)on2)cc1
inactive: [1] 69.1% | [2] 62.4% | [3] 90.4% | [4] 101% | [5] 74.3% | [18] 88.5% | [7] 92% | [8] 96.4% | [9] 71% | [10] 64.4% | [11] 94.8% | [12] 95.1% | [13] 89.4% | [14] 95.9% | [15] 82.3% | [16] 97.1% | [17] 94.4%

O=c1c2cccc3c(N4CCOCC4)ccc(c32)c2nc3ccccc3n12
inactive: [1] 83.7% | [2] 81.7% | [3] 93.8% | [4] 99.2% | [5] 69.9% | [6] 91.4% | [7] 100% | [8] 40.2% | [9] 93.9% | [10] 38.1% | [11] 93.8% | [12] 104% | [13] 103% | [14] 24% | [15] 87% | [16] 73.2% | [17] 78.1%

COC(=O)[C@H](C)NC(=O)[C@@H]1CCCN1C(=O)CNC(=O)[C@H](C)N
inactive: [1] 114% | [2] 116% | [3] 105% | [4] 114% | [5] 89.1% | [6] 102% | [7] 112% | [8] 99.8% | [9] 106% | [10] 97.6% | [11] 109% | [12] 102% | [13] 105% | [14] 110% | [15] 99.6% | [16] 106% | [17] 104%

O=C(Nc1ccccc1)Nc1ccccc1CNc1nc(Nc2ccc(OCCN3CCCC3)cc2)ncc1Cl
inactive: [3] 50.4% | [4] 106% | [5] 19.5% | [18] 84.2% | [8] 66.3% | [9] 71% | [10] 55.7% | [11] 74.8% | [12] 55.2% | [13] 73% | [14] 48.9% | [15] 45.7% | [16] 58.3% | [17] 43.7%
active: [1] -6.4% | [2] -0.283% | [7] 2.33%

CN(Cc1ccccc1)c1nc(Cl)c(C2CC(c3ccc(Cl)cc3)=NN2c2cc(Cl)cc(Cl)c2)s1 (stereo unspecified)
inactive: [1] 109% | [2] 81.4% | [3] 106% | [4] 113% | [5] 97.6% | [18] 102% | [7] 109% | [8] 116% | [9] 102% | [10] 84.9% | [11] 101% | [12] 103% | [13] 98.8% | [14] 79.8% | [15] 88.6% | [16] 90.9% | [17] 103%

CC(C)(C)n1cc(-c2ccnc(NCCNS(=O)(=O)c3ccc(Br)cc3)c2)c(-c2cccc(O)c2)n1
active: [1] -10.5% | [2] 3.61% | [10] 8.09% | [13] 5.53% | [14] 8.18% | [16] -17.5%
inactive: [3] 35.7% | [4] 47.5% | [5] 42.8% | [6] 53.2% | [7] 38.6% | [8] 16.8% | [9] 33% | [11] 30.8% | [12] 28.1% | [15] 19.7% | [17] 17.3%

O=C1CCc2c(sc3[nH]c(=S)n(-c4cc(C(F)(F)F)cc(C(F)(F)F)c4)c(=O)c23)C1
active: [2] -23.7% | [3] 1.35% | [4] -24.4% | [5] 4.84% | [6] -18.7% | [7] -13.3% | [8] -6.29% | [9] -13.4% | [10] -34.6% | [12] 7.15% | [14] 0.882% | [15] 3.29% | [17] -70.2%
inactive: [1] 13.4% | [13] 18.5%

CCOC(=O)/C=C1\S/C(=N\Nc2cc(=O)[nH]c3ccc(OC)cc23)N(c2ccccc2)C1=O
inactive: [1] 50.4% | [2] 87.2% | [3] 98.7% | [4] 106% | [5] 82.7% | [18] 92.2% | [7] 95.8% | [8] 103% | [9] 104% | [10] 73.6% | [11] 99.6% | [12] 97% | [13] 95.3% | [14] 69.4% | [15] 93.9% | [16] 115% | [17] 91.8%

C#CC(F)(F)[C@]1(O)CCC2C3CCC4=CC(=O)CCC4=C3[C@@H](c3ccc(N(C)C)cc3)C[C@@]21C (stereo partly specified)
inactive: [1] 63.8% | [2] 74.6% | [3] 86.7% | [4] 119% | [5] 88.4% | [6] 87.8% | [7] 95.1% | [8] 89.1% | [9] 94.6% | [10] 44% | [11] 88.7% | [13] 103% | [14] 57.8% | [15] 71.2% | [16] 111% | [17] 99.3%
